PubChem BioAssay AID651820 (National Center for Advancing Translational Sciences (NCATS), 2012)
About 12,000 (3.5%) of roughly 340,000 compounds were called active. Another 18% or so got no clear call; they are omitted. Shown is part of a subset that was picked to be rich in actives. Values without a mark were called inactive. Calls follow the shape of the dose curve; as a rule, active = well fitted inhibition curve with a large enough effect; inconclusive = small, poorly fitted or top-dose-only effect, or another doubt; inactive = no such curve, though single readings can be large or run the other way.

Assay: qHTS Assay for Inhibitors of Hepatitis C Virus (HCV)
Settings: Huh7.5.1 HCVcc-Cre infection, luciferase reporter, 44 h; series mostly up to 41.8 µM; activity change, negative = inhibition: at the top concentration
In short: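 Antiviral activity was scored by luciferase reporter output from cells infected with HCVcc-Cre (~0.5 moi) in presence of compound, 44 h infection period, cells seeded 1,000/well 4 h prior.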
% is scaled to controls: 0 for no effect and ±100 for the full control effect; potency is read from the fitted curve at half-maximal effect.

SMILES	activity change, negative = inhibition	Potency
Cc1ccc(SCC(=O)Nc2ccc3c(c2)OCCO3)cc1	0.0256%	
COc1ccc(-c2ccc3nnc(SCC(=O)Nc4ccc(NC(C)=O)cc4)n3n2)cc1	-24.5%	
CCOc1cc(C=NNC(=O)CCCC(=O)NN=Cc2ccc(O)c(OCC)c2)ccc1O	11.1%	
C=CCOc1cccc(C2C(C(=O)c3ccc(C)o3)=C(O)C(=O)N2c2nnc(C)s2)c1 (stereo not drawn)	3.6%	
c1ccc2c(CNn3cnnc3)cccc2c1	0.47%	
O=C(CN1CCN(C2CCS(=O)(=O)C2)CC1)N1N=C(c2ccc(Cl)cc2)CC1c1ccco1 (stereo not drawn)	-27.2%	
COc1ccc(Cl)cc1C(=O)NCC#N	-16%	
O=C(NCCN1CCOCC1)c1ccc2c(c1)N(Cc1ccc(Cl)cc1)CCS2	8.59%	
COc1cc(CC(=O)NCc2cccs2)cc(OC)c1OC	14.3%	
O=C(COC(=O)c1cccnc1Cl)NC(=O)NC1CCCCC1	7.18%	
O=C(OCC(=O)N1CCCCC1)c1ccc(OC(F)(F)F)cc1	-0.311%	
Cn1nc(C(=O)OCC(=O)N(Cc2ccccc2)C(C)(C)C)c2ccccc2c1=O	-24.2%	
COc1cccc2sc(N(CCCN(C)C)C(=O)C(c3ccccc3)c3ccccc3)nc12		12.6 µM (active)
Cc1cccc(C)c1NC(=O)CN(C)C(=O)CCC(=O)c1ccccc1	9.78%	
CC(=O)N1c2ccc(S(=O)(=O)N3CCCC(C(=O)Nc4cccc(Cl)c4)C3)cc2CC1C (stereo not drawn)		5.62 µM (active)
CC(C(=O)Nc1ccc(S(=O)(=O)N2CCCC2)cc1)N(C)Cc1ccc(F)cc1 (stereo not drawn)	-4.33%	
Cc1cccc(CC2(O)C(=O)Nc3ccccc32)n1 (stereo not drawn)	4.09%	
COC(=O)C1=C(c2ccc(F)cc2F)C[C@@H]2CC[C@H]1N2C(=O)NC1CC1	18.2%	
Cc1cc(NC(=O)CSc2nnc(-c3ccco3)n2N)no1	8.97%	
Cc1ccc(OCCC(=O)Nc2ccc(S(=O)(=O)Nc3nccs3)cc2)cc1	8.18%	
COc1cc(C(=O)Nc2nccs2)cc(OC)c1OC		14.1 µM (active)
COC(=O)C1=C(C)N(Cc2ccccc2)C(=NCCCOC(C)C)N[C@H]1c1ccccc1	-16.6%	
O=C(O)C1C2C=CC(O2)C1C(=O)Nc1ccccn1 (stereo not drawn)	21%	
Cc1cc(C)n(-c2nc(C(F)(F)F)nc3ccccc23)n1	-1.56%	
Cc1ccc(-n2ncc3c(=O)n(-c4ccc(C)c(C)c4)c(-c4ccco4)nc32)cc1		3.98 µM (active)

SMILES	activity change, negative = inhibition	Potency
COc1cccc(-c2nc3cc(C)ccc3o2)c1	15.5%	
CCCCCCCCCCOC(=O)Cn1c(COc2ccc(C)cc2)[n+](C)c2ccccc21		31.6 µM (active)
COC(=O)COc1ccc(S(=O)(=O)Nc2ccc(NC(C)=O)cc2)cc1	0.696%	
CCC(=O)Nc1ccc(C(=O)N2CCN(C(=O)c3ccco3)CC2)cc1	-5.83%	
Cc1nn(C(C)C(=O)N2CCOCC2)c(=O)c2nn(-c3ccccc3)c(C)c12 (stereo not drawn)	-2.95%	
CSCCC(NC(=O)c1ccco1)C(=O)NCCc1ccc(F)cc1 (stereo not drawn)	6%	
CCOC(=O)N1CCN(C(=O)c2ccc3c(c2)N(Cc2ccc(C)cc2)CCS3)CC1		12.6 µM (active)
O=c1[nH]c(CN2CCOCC2)nc2cc(Cl)ccc12	3.38%	
CN(C)CCNC(=O)Cc1ccc([N+](=O)[O-])cc1	5.72%	
CCCOc1ccc(Cc2c(O)nc(SC)[nH]c2=O)cc1C	15.9%	
CC(C)(Oc1ccc(Cl)cc1)C(=O)OCC(=O)NCCc1ccc(S(N)(=O)=O)cc1	38.5%	
CCN(CC)S(=O)(=O)c1ccc(NC(=O)c2cnc(C)cn2)cc1	2.31%	
CC1CN(Cc2ccco2)C(=S)N(c2ccccc2)C1=O (stereo not drawn)	27.2%	
NC(=O)Cc1nc2scc(-c3ccc(Cl)cc3)c2c(=O)[nH]1	4.99%	
O=C(NCc1ccccc1Cl)C1CCCO1 (stereo not drawn)	18.6%	
Cc1ccc(-c2csc(NC(=O)c3cnccn3)n2)cc1C	15.7%	
Nc1c(-c2ccccc2)nnn1Cc1ccccc1	0.76%	
N=C1C(c2nc3ccccc3s2)=C(O)CN1NC(=O)c1ccc([N+](=O)[O-])cc1		11.2 µM (active)
CCN(CC(=O)NCc1ccc(F)cc1)S(=O)(=O)c1ccc(Cl)s1	-12.5%	
Cc1cccc(NC(=O)c2cccnc2Cl)n1	-2.06%	
CC(=O)c1ccc(NC(=O)C(C)OC(=O)c2ccc(NS(=O)(=O)c3ccc4[nH]c(=O)[nH]c4c3)cc2)cc1 (stereo not drawn)	-5.4%	
COc1ccc([N+](=O)[O-])cc1-c1nc2ccccc2nc1-c1ccccc1	-2.01%	
O=C(NNC(=O)c1ccc2ccccc2c1)c1ccc(Cl)cc1	-4.02%	
CCOC(=O)CNC(=O)N1c2ccccc2Sc2ccccc21	-3%	
CC[C@]12c3[nH]c4ccc(Cl)cc4c3CCN1C(=O)[C@@H](CC(=O)NCCN1CCOCC1)C[C@@H]2C(=O)N1CCN(C(=O)C2CC2)CC1	17.4%	

SMILES	activity change, negative = inhibition	Potency
CCOC(=O)c1c(C)nc2c(c1C)c(=O)oc1ccccc12	11.3%	
COc1ccccc1/C=N\Nc1cc(C)nc(-n2nc(C)cc2C)n1		3.16 µM (active)
COc1cccc(NC(=O)c2ccc(S(=O)(=O)N(C)C)cc2)c1	-9.93%	
Cc1nc2sc(C(=O)c3ccccc3)c(N)c2c2c1CCCC2		25.1 µM (active)
CN(CC(=O)Nc1ccc(F)c(F)c1F)C(=O)C1CC(=O)N(C2CCCC2)C1 (stereo not drawn)	8.33%	
CSCCC1NC(=O)N(CC(=O)Nc2cccc(S(=O)(=O)N3CCCCCC3)c2)C1=O (stereo not drawn)		11.2 µM (active)
CC1(C)N=C(N)NC(Nc2ccc(Cl)cc2)=N1	8.79%	
CCN(CC)CCNC(=O)c1ccc(NS(=O)(=O)c2ccc3c(c2)OCCO3)cc1	9.4%	
CCc1nnc(NC(=O)C2CCN(C(=O)c3ccccc3C)CC2)s1	14.9%	
CC(C=Cc1ccccc1)=NNS(=O)(=O)c1ccc([N+](=O)[O-])cc1	-8.84%	
CCCn1cc(SCC(N)=O)c2ccccc21	-9.3%	
COc1ccc(NS(=O)(=O)c2ccc(NC(=O)c3ccc(N(C)S(C)(=O)=O)cc3)cc2)cc1		5.62 µM (active)
O=C(Nc1ccc(N2CCOCC2)cc1)c1ccc(-c2ccccc2[N+](=O)[O-])o1		11.2 µM (active)
S=c1[nH]c2ccccc2c2ccccc12		11.2 µM (active)
CCC1CCCCN1CCCNC(=O)Cn1nc(-c2ccccc2)ccc1=O (stereo not drawn)	5.92%	
Cn1c(-c2ccc(F)cc2)cc2onc(-c3ccccc3Cl)c2c1=O	15.1%	
O=C(Cn1cnc2ccccc2c1=O)Nc1cccc(S(=O)(=O)N2CCCCC2)c1		11.2 µM (active)
COc1ccc(N2CCN(S(=O)(=O)c3ccc4c(c3)NC(=O)C(C)C(=O)N4)CC2)cc1 (stereo not drawn)	0.721%	
CCOc1ccccc1OCC(=O)Nc1ccccc1C(=O)NC1CC1	10.1%	
CCCC[C@@H]1CN=C(N)N1CCc1cccc(F)c1	10.7%	
CCOC(=O)CCC(NC(=O)c1ccc(CNc2nc3cc(C(F)(F)F)ccc3nc2C(=O)OCC)cc1)C(=O)OCC (stereo not drawn)	-22.8%	
CN(C)/N=C/c1cn(-c2ccccc2)nc1-c1cccnc1	-5.06%	
Cn1c(=O)n(Cc2ccco2)c(=N)c2c3c(sc21)CCCC3		10 µM (active)
COc1ccccc1C(=O)NCCC(=O)NN1C(=O)NC2(CCCCC2)C1=O	19.8%	
CN(C)C(=O)CCc1ccc2c3c([nH]c2c1)[C@]1(CCC2CCCC2)[C@@H](C(=O)N2CCOCC2)C[C@H](CC(=O)NCc2ccco2)C(=O)N1CC3	11% [at 8.37 µM]	

SMILES	activity change, negative = inhibition	Potency
CCN(CC)S(=O)(=O)c1ccc(OC)c(NC(=O)CCc2c(C)noc2C)c1	-29.5%	
CC(Nc1nc(C(F)(F)F)nc2ccccc12)c1cccs1 (stereo not drawn)		10 µM (active)
Cc1c(C(=O)Nc2cccc(S(=O)(=O)N3CCOCC3)c2)oc2ccccc12		14.1 µM (active)
Cc1cccc(NC(=O)c2ccccc2NC(=O)C(C)(C)C)n1	14.2%	
COc1ccc(C(C(=O)NC2CCCCC2)N(C(=O)CCl)c2ccccc2Cl)cc1 (stereo not drawn)		2.82 µM (active)
COc1ccc(Cl)cc1C=CC=NNC(=O)c1ccncc1	-12.9%	
CCCn1c(C(=O)c2ccccc2OC)nc2ccccc21	-3.79%	
O=C(c1ccc(S(=O)(=O)NCc2ccco2)cc1)N1CCN(c2ccccc2)CC1	1.43%	
O=C(Cc1ccc(Cl)cc1)c1ccccc1	4.62%	
NC(N)=Nc1nc(-c2ccccc2)c2cc(Cl)ccc2n1		11.2 µM (active)
Cc1ccccc1OCC(=O)Nc1ccc2c(c1)ncn2C	-14.5%	
CCOc1cc(C(=O)N(Cc2ccccc2)c2ccc(C)cc2)ccc1OCC(=O)N1CCOCC1	-5.74%	
OCC[C@H]1C[C@H](O)[C@@H](O)[C@]2(CCc3ccccc3O2)O1	-5.5%	
O=C(Nc1cccc(NC(=O)c2cccc(F)c2)c1)c1ccccc1	-10.3%	
COc1ccc(-c2cc3ncccc3cn2)cc1	-19.5%	
COC(=O)Cc1ccc(OCC(=O)NC2CCCC2)cc1	4.31%	
Cc1ccnc(SCC(=O)Nc2cccc(S(=O)(=O)N3CCOCC3)c2)n1	2.31%	
COc1ccccc1N1CCN(C(=O)Cn2nnc(-c3cccs3)n2)CC1	-8.71%	
CCC(=O)c1ccc(OCC(=O)N(CC)CC2COc3ccccc3O2)cc1 (stereo not drawn)	-3.1%	
O=C1NC(c2ccccc2)Cc2ccncc21 (stereo not drawn)	-5.27%	
CCNC(=S)N(CCc1c(C)[nH]c2ccc(C)cc12)Cc1ccco1	1.39% [at 8.37 µM]	
O=C(CSc1nnc(COc2ccc(Cl)cc2)n1Cc1ccco1)N1CCNC1=O	0.329%	
Cc1cc(C)nc(SCC(=O)c2ccc(Cl)cc2)n1		2.82 µM (active)
